Results from PubChem BioAssay (NCI).
The panel holds about 79,000 compounds, 15% with a hit somewhere; the sample as a whole holds those more often. Activity calls are given as the source filed them. No stated cut-off is given here; in the data, active means growth inhibition above about 70%; inactive means the rest.

Assays:
[1] = NCI Yeast Anticancer Drug Screen. Data for the rad50 strain (AID 155);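 further: 0% = growth of vehicle-only cultures of the same strain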; details: S. cerevisiae rad50 strain growth inhibition, stronger effect = higher value
Summary of the method: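 Inhibition values express reduced yeast growth in compound-treated cultures relative to vehicle-treated controls.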

[2] = NCI Yeast Anticancer Drug Screen. Data for the mec2-1 strain (AID 157); details: S. cerevisiae mec2-1 strain, stronger effect = higher value
Summary of the method: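 Mutant yeast (mec2-1) grown with compound; growth inhibition relative to vehicle control reported.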

[3] = NCI Yeast Anticancer Drug Screen. Data for the sgs1 mgt1 strain (AID 161);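 further: 0% = growth of cultures given vehicle only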; details: S. cerevisiae sgs1 mgt1 strain, stronger effect = higher value
Summary of the method: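 Compounds are added to genetically altered yeast, and growth is compared with cultures given vehicle alone to give percent inhibition.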

[4] = NCI Yeast Anticancer Drug Screen. Data for the cln2 rad14 strain (AID 165);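 further: 0% = growth equal to vehicle treated cultures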; details: S. cerevisiae cln2 rad14 strain, stronger effect = higher value
Summary of the method: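 Readout is yeast growth inhibition versus vehicle-treated controls, using a strain with cln2 and rad14 alterations exposed to compound.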

[5] = NCI Yeast Anticancer Drug Screen. Data for the bub3 strain (AID 167); details: S. cerevisiae bub3 mutant strain, stronger effect = higher value
Summary of the method: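 Steps: expose the mutant yeast strain to compound; grow alongside vehicle-treated cultures; measure growth; express inhibition against the vehicle cultures.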

[6] = NCI Yeast Anticancer Drug Screen. Data for the mlh1 rad18 strain (AID 175); details: S. cerevisiae mlh1 rad18 strain growth inhibition, stronger effect = higher value
Summary of the method: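 Genetically defined yeast (DNA repair-deficient) exposed to compounds; growth inhibition determined relative to vehicle.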

[7] = at 5.0 µM (retest, dose inferred, filed as 0.5)
[8] = at 50.0 µM (retest, dose inferred, filed as 5.0)

Structure (SMILES) | growth inhibition [1, 7] | growth inhibition [1, 8] | growth inhibition ([1]; at 50.0 µM) | growth inhibition [2, 7] | growth inhibition [2, 8] | growth inhibition ([2]; at 50.0 µM) | growth inhibition [3, 7] | growth inhibition [3, 8] | growth inhibition ([3]; at 50.0 µM) | growth inhibition [4, 7] | growth inhibition [4, 8] | growth inhibition ([4]; at 50.0 µM) | growth inhibition [5, 7] | growth inhibition [5, 8] | growth inhibition ([5]; at 50.0 µM) | growth inhibition [6, 7] | growth inhibition [6, 8] | growth inhibition ([6]; at 50.0 µM)
COc1ccc(/C=C(/C#N)c2ccccc2)cc1 | 8% (inactive) | -2% (inactive) | 67.1% (inactive) | 9% (inactive) | 27% (inactive) | 19.6% (inactive) | 9% (inactive) | 2% (inactive) | 81.5% (active) | 1% (inactive) | 4% (inactive) | 16.4% (inactive) | 10% (inactive) | 55% (inactive) | 73.5% (active) | 5% (inactive) | 19% (inactive) | 69% (inactive)
COc1ccc(N=NN2CCCC2)cc1 | 35% (inactive) | 42% (inactive) | 89.7% (active) | 25% (inactive) | 27% (inactive) | 92.5% (active) | 45% (inactive) | 52% (inactive) | 86.3% (active) | 46% (inactive) | 56% (inactive) | 89.7% (active) | 49% (inactive) | 50% (inactive) | 90.5% (active) | 14% (inactive) | 33% (inactive) | 91.2% (active)
CCN1C2=NCCN2S(=O)(=O)c2ccccc21 | 5% (inactive) | 11% (inactive) | -14.4% (inactive) | 9% (inactive) | 9% (inactive) | -4.45% (inactive) | 8% (inactive) | 14% (inactive) | -27.9% (inactive) | 14% (inactive) | 10% (inactive) | -20.6% (inactive) | 13% (inactive) | 11% (inactive) | -22.1% (inactive) | 20% (inactive) | 13% (inactive) | -5.3% (inactive)
CC(=O)Nc1ccc2c(c1)C(S)c1ccccc1-2 (centres undefined) | -5% (inactive) | 32% (inactive) | 52% (inactive) | 9% (inactive) | 27% (inactive) | 31.7% (inactive) | 2% (inactive) | 53% (inactive) | 46.6% (inactive) | -70% (inactive) | 18% (inactive) | 33.2% (inactive) | -1% (inactive) | -60% (inactive) | 49.4% (inactive) | -2% (inactive) | 71% (active) | 37.2% (inactive)
CCNc1cc(SC)nc(N)n1 | 1% (inactive) | -4% (inactive) | 1.2% (inactive) | -1% (inactive) | 2% (inactive) | 37.1% (inactive) | -1% (inactive) | -3% (inactive) | -7.6% (inactive) | -8% (inactive) | 3% (inactive) | -3.6% (inactive) | -2% (inactive) | -1% (inactive) | -23.2% (inactive) | 1% (inactive) | -4% (inactive) | -22.4% (inactive)
Cn1c(-c2ccccc2)c(CCNC(=O)C2CCC2)c2ccccc21 | 18% (inactive) | 18% (inactive) | 81.2% (active) | 14% (inactive) | 14% (inactive) | 86% (active) | 12% (inactive) | 12% (inactive) | 79.2% (active) | 7% (inactive) | 7% (inactive) | 77.3% (active) | 11% (inactive) | 11% (inactive) | 79.2% (active) | 18% (inactive) | 18% (inactive) | 75.2% (active)
Oc1cccc2ccc(SSc3ccc4cccc(O)c4n3)nc12 | 99% (active) | 95% (active) | 92.2% (active) | 100% (active) | 95% (active) | 95.7% (active) | 94% (active) | 95% (active) | 93% (active) | 85% (active) | 87% (active) | 74.8% (active) | 96% (active) | 95% (active) | 90.5% (active) | 93% (active) | 93% (active) | 93.3% (active)
Oc1ccc2cc(Br)ccc2c1 | 8% (inactive) | 98% (active) | 54.1% (inactive) | 0% (inactive) | 99% (active) | 99% (active) | 2% (inactive) | 97% (active) | 45.1% (inactive) | -2% (inactive) | 98% (active) | 56.4% (inactive) | 4% (inactive) | 99% (active) | 99% (active) | 3% (inactive) | 99% (active) | 98.8% (active)
O=C(CCn1[nH]c(=O)c(Cl)c(Cl)c1=O)NNc1ccc([N+](=O)[O-])cc1[N+](=O)[O-] | 4% (inactive) | 36% (inactive) | 35.8% (inactive) | -7% (inactive) | 2% (inactive) | -4.7% (inactive) | 1% (inactive) | 18% (inactive) | -12.9% (inactive) | -2% (inactive) | 1% (inactive) | -2.45% (inactive) | 1% (inactive) | 19% (inactive) | 26.2% (inactive) | 2% (inactive) | 17% (inactive) | 88.2% (active)
CCCCCC/C=C/C#CCCCCCCCC(=O)O | 30% (inactive) | 15% (inactive) | 5.5% (inactive) | 21% (inactive) | 11% (inactive) | 9.2% (inactive) | 33% (inactive) | 37% (inactive) | 14% (inactive) | 17% (inactive) | 16% (inactive) | 11.8% (inactive) | 19% (inactive) | 3% (inactive) | 17.3% (inactive) | 57% (inactive) | 44% (inactive) | -88.8% (inactive)
O=C1/C(=C/c2ccccc2Cl)COc2ccccc21 | 30% (inactive) | 97% (active) | 91.5% (active) | -15% (inactive) | 98% (active) | 93.9% (active) | 15% (inactive) | 97% (active) | 90.7% (active) | 20% (inactive) | 97% (active) | 90.8% (active) | 32% (inactive) | 98% (active) | 90.7% (active) | -25% (inactive) | 97% (active) | 90.2% (active)
Cc1ccc(S(=O)(=O)N/N=C/c2oc(-c3cccc([N+](=O)[O-])c3)c(-c3cccc([N+](=O)[O-])c3)c2[N+](=O)[O-])cc1 | 56% (inactive) | 56% (inactive) | 86.7% (active) | 17% (inactive) | 17% (inactive) | 92.7% (active) | 50% (inactive) | 50% (inactive) | 92.1% (active) | 27% (inactive) | 27% (inactive) | 91.7% (active) | 31% (inactive) | 31% (inactive) | 87.9% (active) | 57% (inactive) | 57% (inactive) | 89.7% (active)
CC(C)NC(=O)O/N=C1\CCC2[C@@H]3CC=C4C[C@@H](OC(=O)NC(C)C)CC[C@]4(C)C3CC[C@]12C (some centres undefined) | 88% (active) | 77% (active) | 83% (active) | 91% (active) | 67% (inactive) | 83% (active) | 90% (active) | 73% (active) | 92.3% (active) | 95% (active) | 75% (active) | 81.2% (active) | 83% (active) | 72% (active) | 91.2% (active) | 91% (active) | 71% (active) | 92% (active)
Brc1ccc(CCNCCN2CCCCC2)cc1 | 19% (inactive) | 65% (inactive) | 50.9% (inactive) | 25% (inactive) | 68% (inactive) | 21% (inactive) | 24% (inactive) | 68% (inactive) | 63.2% (inactive) | 45% (inactive) | 61% (inactive) | 37.6% (inactive) | 15% (inactive) | 57% (inactive) | 61.1% (inactive) | 25% (inactive) | 89% (active) | 45% (inactive)
CCc1c(C(=O)OC)c(C(=O)OC)c(-c2ccccc2)n1CCn1c(CC)c(C(=O)OC)c(C(=O)OC)c1-c1ccccc1 | -2% (inactive) | 82% (active) | 50.1% (inactive) | -2% (inactive) | 64% (inactive) | 38.2% (inactive) | -2% (inactive) | 74% (active) | 28.6% (inactive) | 1% (inactive) | 52% (inactive) | 25.5% (inactive) | 1% (inactive) | 83% (active) | 98.5% (active) | 2% (inactive) | 54% (inactive) | 40.4% (inactive)
C=CC1(NC(=O)c2ccccc2)CCC(C(C)(C)C)CC1 (centres undefined) | -10% (inactive) | 96% (active) | 48.9% (inactive) | -5% (inactive) | 89% (active) | -0.2% (inactive) | -5% (inactive) | 94% (active) | 43.6% (inactive) | 5% (inactive) | 86% (active) | 10.6% (inactive) | 2% (inactive) | 95% (active) | 49.9% (inactive) | -7% (inactive) | 93% (active) | 40.4% (inactive)
CC1(c2ccccc2)OC(=O)C=CC1=O (centres undefined) | 15% (inactive) | 99% (active) | 99.4% (active) | 28% (inactive) | 98% (active) | 99.7% (active) | 21% (inactive) | 97% (active) | 99.5% (active) | 8% (inactive) | 100% (active) | 99% (active) | 32% (inactive) | 100% (active) | 99.5% (active) | 27% (inactive) | 99% (active) | 99.5% (active)
OCC(O)C(O)C(O)C(/C=N/Nc1ccccc1)=N\Nc1ccccc1 (centres undefined) | 4% (inactive) | -3% (inactive) | 51.4% (inactive) | -1% (inactive) | -1% (inactive) | 4.95% (inactive) | 20% (inactive) | 16% (inactive) | 70.7% (active) | -41% (inactive) | 4% (inactive) | -0.65% (inactive) | 1% (inactive) | -89% (inactive) | 4.3% (inactive) | 16% (inactive) | 4% (inactive) | 30.4% (inactive)
